Source: PubChem BioAssay (NCATS)
Results filed as inconclusive are left out. The source made the active and inactive calls. Calls follow the shape of the dose curve; as a rule, active = well fitted curve in the direction sought with a large enough effect; inconclusive = small, poorly fitted or top-dose-only effect, or another doubt; inactive = no such curve, though single readings can be large; an effect the other way counts as inactive or inconclusive.

Legend:
[1] = qHTS of pediatric cancer cell lines to identify multiple opportunities for drug repurposing: Primary screen for RD cells (AID 1347104); also: nearly all actives have a fitted effect of over 55% in size
Outline: (§1)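 ATP-based luminescence (CellTiter-Glo) quantifies viability after a 48-hour exposure. Compounds are dosed across 8 or 11 final concentrations; DMSO and 2.3 µM bortezomib serve as controls.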

[2] = qHTS of pediatric cancer cell lines to identify multiple opportunities for drug repurposing: Primary screen for MG 63 (6-TG R) cells (AID 1347105); also: nearly all actives have a fitted effect of over 50% in size
Outline: as §1

[3] = qHTS of pediatric cancer cell lines to identify multiple opportunities for drug repurposing: Primary screen for control Hh wild type fibroblast cells (AID 1347106);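 also: series mostly up to about 46 µM; a drop in luminescence marks cytotoxicity and a rise apparent proliferation; nearly all actives have a fitted effect of over 55% in size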
Outline: (§2)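 Cells (500-1,000/well) in growth media were settled 5 h at 37 degrees C, then given compounds for 48 h. Viability was read as CellTiter-Glo luminescence. Primary runs used MIPE at 11 points (0.78 nM-46 µM) and NPC at 8 points (0.59 nM-46 µM); follow-ups used 11 points.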

[4] = qHTS of pediatric cancer cell lines to identify multiple opportunities for drug repurposing: Primary screen for Rh30 cells (AID 1347107); also: series mostly up to about 46 µM; nearly all actives have a fitted effect of over 75% in size
Outline: as §2

[5] = qHTS of pediatric cancer cell lines to identify multiple opportunities for drug repurposing: Primary screen for Rh41 cells (AID 1347108);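 also: series mostly up to about 46 µM; luminescence drop marks cytotoxic hits; nearly all actives have a fitted effect of over 70% in size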
Outline: as §1

[6] = qHTS of pediatric cancer cell lines to identify multiple opportunities for drug repurposing: Confirmatory screen for LAN-5 cells (AID 1347113); also: nearly all actives have a fitted effect of over 65% in size
Outline: as §2

Measured: Potency

FC(F)(F)C(F)(F)C(F)(F)C(F)(F)C(F)(F)C(F)(F)C(F)(F)C(F)(F)Br
inactive: [1] | [2] | [3] | [4] | [5]

CN(CCCN1c2ccccc2CCc2ccccc21)CC(=O)c1ccc(Cl)cc1
inactive: [1] | [2] | [3] | [4] | [5]

Oc1ccccc1C=NCc1ccccc1
inactive: [1] | [2] | [3] | [4] | [5]

Nc1nc(N)c(-c2ccccc2)s1
inactive: [1] | [2] | [3] | [4] | [5]

O=[N+]([O-])c1cccc(S(=O)(=O)NCCNS(=O)(=O)c2cccc([N+](=O)[O-])c2)c1
inactive: [1] | [2] | [3] | [4] | [5]

COc1ccc(CCN(C)CCCN2CCc3cc(OC)c(OC)cc3CC2=O)cc1OC
inactive: [1] | [2] | [3] | [4] | [5]

CC1CCc2c(N3CCC(O)CC3)c(F)cc3c(=O)c(C(=O)O)cn1c23 (stereo unspecified)
inactive: [1] | [2] | [3] | [4] | [5] | [6]

COc1cc(C)nc(-n2nc(C)cc2OC)n1
inactive: [1] | [2] | [3] | [4] | [5]
